# High-throughput results (PubChem)
# Pf Dd2 growth – Plasmodium falciparum Dd2 growth inhibition; actives 4.3% (n = 120,000); Potency, µM (top dose mostly 28.9 µM), for the others: at the highest dose activity, negative = inhibition, most hits filed as inhibitors; P. falciparum Dd2 growth, SYBR Green, 72 h; AID 1347417; active means well fitted inhibition curve with a large enough effect;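 further: plate controls were DMSO vehicle for no effect and reference drug for full effect; nearly all actives have a fitted effect of over 65% in size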
#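 Readout: SYBR Green fluorescence, 485 nm excitation, 535 nm emission, after ~16 h lysis at 37C. Before that, Dd2-infected red cells (2.5% hematocrit) grew 72 h with compound, 29 uM top final concentration.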
# * hit, by the source's call; i = inactive; [ ] = another dose, or the depositor's remark. This excerpt belongs to a sample that is enriched for hits. Potency means the concentration at half of the fitted maximal effect.
SMILES,Pf Dd2 growth
COc1ccc(-n2nc(C3CCCN([S+](=O)([O-])c4cccc(C(F)(F)F)c4)C3)[nH]c2=O)cc1 (stereo not given),-29.4%
COc1ccc(CNC(=O)N2CCC3(CC2)CC(Cc2nc(C4CC4)no2)CCO3)cc1 (stereo not given),-9.5%
CC1=C[C@@H](CN(C)CCc2ccccn2)[C@H](C(C)C)C[C@H]1Cc1nnc(-c2ccncc2)o1,3.55µM*
CCOC(=O)c1cnc2ccc(OC)cc2c1NCCc1ccc(OC)c(OC)c1,1µM*
Cc1nn(-c2ccc(C(C)C)cc2)c(C)c1[C@@H]1C=C[C@@H](NC(=O)COCC(=O)O)C1,i
N#Cc1cccc(CN2CC[C@@H]3OCC(=O)N(c4ccccc4)[C@H]3CC2)c1,i
CN1CCC(C(=O)N2Cc3ccccc3CC3(CCN(Cc4ccccn4)C3)C2)CC1 (stereo not given),-20.7%
CCC1(C(=O)Nc2ccc(C(C)C)cc2)CCCCC(=O)N1 (stereo not given),i
CN1CCCN(S(=O)(=O)c2cccc(Cl)c2)c2ccccc21,11.2µM*
O=C1NCc2ccccc2CC12CCN(Cc1ccc(Oc3ccccc3)cc1)C2 (stereo not given),11.2µM*
CCOc1ccc(NC(=O)CN2CCN(Cc3ccccc3)S2(=O)=O)cc1,5.62µM*
CCOc1ccccc1C1C(C(=O)Nc2ccccc2)=C(C)Nc2nc(-c3ccccc3)nn21 (stereo not given),-18.5%
COCCNC(=O)C[C@@H]1C[C@@H](C(C)C)[C@H](CNC(=O)CCC(=O)O)C=C1C,5.2%[44.1 µM]
COc1ccccc1CN1CCc2nc(C(=O)Nc3ccccc3)oc2CC1,11.2µM*
CC1=C[C@@H](CNC(=O)COc2ccccc2)[C@H](C(C)C)C[C@H]1CC(=O)Nc1ccccn1,i
COc1ccc(-c2onc(C)c2C)cc1S(=O)(=O)NCc1ccc(Br)cc1,23.9%
CCCC(=O)N1CCC2(CC1)NCCc1c2[nH]c2ccc(OC)cc12,-7.7%
Cc1cccc(=O)n1CCC(=O)N1CCCCC(N)C1 (stereo not given),1.5%
CN1CCN(C(CN)C2CCCCC2)CC1 (stereo not given),28.2µM*
CC(=O)c1ccc(NC(=O)CC2Nc3cccc4cccc(c34)NC2=O)cc1 (stereo not given),-0.9%
O=C(CCc1nc(C2CCCN2C(=O)c2ccccc2)no1)Nc1ccc(F)cc1F (stereo not given),0.1%
CC(=O)N1CCC(C2CCN(S(=O)(=O)c3cccc(Cl)c3)C2)CC1 (stereo not given),-18.3%
CCn1cc(S(=O)(=O)N2CCC3(CC2)N(CC2CC2)C(=O)CS3=O)cn1 (stereo not given),3.6%
Cc1ccc(O[C@H]2CCOC[C@H]2NC(=O)c2cc(C#N)cn2C)cn1,1.2%
CCCCc1cn([C@@H]2CN[C@H](C(=O)O)C2)nn1,-5.0%
SMILES,Pf Dd2 growth
Cc1ncc(CN2CCC(C(=O)O)(n3ccc(-c4ccco4)n3)CC2)[nH]1,-4.3%
COc1ccccc1N1CCN(C(=O)Cn2c(=O)n3nc(-c4cccc(F)c4)nc3c3ccccc32)CC1,29.7%
O=C(NCC12CCC=C1N(CC1CC1)C(=O)CC2)c1nccc2ccccc12 (stereo not given),-9.3%
Cc1nc(-c2c3n(c(=O)n(CC(=O)Nc4ccccc4F)c2=O)CCCCC3)no1,17.9%
N#Cc1cccc(NC(=O)Cn2cccc2-c2nc(-c3ccccc3)no2)c1,31.4%
COc1cccc(Cn2c(=O)n(CC3CCC(C(=O)N4CCOCC4)CC3)c(=O)c3sccc32)c1 (stereo not given),8.91µM*
CCOC(=O)C1=C(C)N=C2SC=C(CC(=O)NC3CC3)N2C1c1ccccc1C (stereo not given),-2.0%
C#CCN(C)Cc1nc(C2(O)CCN(C(=O)NCCC)CC2)cs1,14.7%[44.1 µM]
O=C(NC[C@H]1O[C@@H](CC(=O)N2CCCC2)[C@H](O)[C@@H]1O)c1cccc(F)c1,15.3%[44.1 µM]
CCN(CC)CCNC(=O)c1ccc2c(c1)N(S(C)(=O)=O)CC2,23.5%
CC(C)(C)CCN1CCCC(COc2ccccc2C(=O)N2CCCC2)C1 (stereo not given),i
CCCS(=O)(=O)N1C[C@@H](Oc2cccnc2)C[C@H]1C(N)=O,21.2%
Cc1n[nH]c(C)c1CN1CCC2(CC1)CCN(C1CCOCC1)CC2CO (stereo not given),-4.4%
Cc1cn2nc(C(=O)NCc3ccc(C(C)C)cc3)cc2c(N2CCCC2)n1,i
O=C(O)Cn1ccc2cc(OCCc3cccc(-c4cncnc4)c3)cnc21,-11.9%[44.1 µM]
CCc1noc(C)c1C(=O)N1CCC(CCC(=O)NCc2cccc(C(F)(F)F)c2)CC1,-8.8%
CCc1cccc(-n2c(=O)c3cccnc3n2CC(=O)NCc2ccc(C)cc2)c1,1.12µM*
Cc1nc2c(c(-c3ccc(Cl)cc3)n1)CN([S+](=O)([O-])c1c(C)noc1C)CC2,i
COc1ccc(CN2CCc3oc(C)c(C(=O)NC4CCN(C)CC4)c3C2)cc1,10µM*
CCc1cccc(NC(=O)CN2CCCN(Cc3cccc(C)c3)S2(=O)=O)c1,28.2%
Cc1nn(-c2ccc(C(C)(C)C)cc2)c(C)c1[C@@H]1C=C[C@@H](NC(=O)CCC(=O)O)C1,-18.5%[44.1 µM]
COc1ccc(CN2Cc3cc(NC(=O)c4ccc([N+](=O)[O-])cc4)ccc3OC(C)C2=O)c(OC)c1 (stereo not given),10µM*
CCc1ccc(-n2c(=O)c3c4c(sc3n(CC(=O)c3ccc(Cl)cc3)c2=O)CCC4)cc1,-19.5%
Cc1cn2nc(C(=O)Nc3ccc(F)c(C)c3)cc2c(N2CCSCC2)n1,-28.2%
COc1ccc(CC(=O)N2Cc3ccccc3CC23CCCN(C(=O)CN)C3)cc1 (stereo not given),-20.5%
SMILES,Pf Dd2 growth
O=C(N[C@H]1CCN2C(=O)[C@@H](Cc3ccccc3)NC(=O)[C@H]12)c1cnccn1,-4.0%[44.1 µM]
COc1cccc(OCc2nc3c(n2Cc2ccccc2)C(=O)N(CCOc2ccccc2)CCN3)c1,-19.3%
COC[C@@H]1CN(S(=O)(=O)c2cccc(OC)c2)C[C@H]1C(N)=O,4.2%
COc1cccc(CC2(CO)CCCN(c3ccc(-c4nccn4C)nn3)C2)c1 (stereo not given),8.91µM*
CC(C)c1ccc(NC(=O)c2ccc(F)c(S(=O)(=O)N3CCCC3)c2)cc1,-23.6%
Cc1ccc(CC(=O)Nc2ccc(-c3nnc4n3CCCC4)cc2)cc1,i
CCNC(=O)N1CCc2cc(OC)c(OC)cc2C1CNC(=O)CC(C)C (stereo not given),0.3%
COCCN1CCCCCC(O)c2cc(C(=O)NCCN3CCOCC3)ccc21 (stereo not given),2.4%
COc1cc(NC(=O)CN2C(=O)c3ccccc3Sc3ccc(C(=O)N4CCCC4)cc32)cc(OC)c1,7.94µM*
COc1ccc(OC)c(NC(=O)Cn2cc(C(=O)c3ccc(Cl)cc3)c(=O)c3cc(OC)ccc32)c1,8.91µM*
Cc1cc(C)n(CCC(=O)N2CC(c3noc(COc4ccc(F)cc4)n3)C2)n1,-9.0%
Cc1ncc2c(N3CC4CCC(C3)N4CC(F)(F)F)nc3ccccc3n12,5.01µM*
CCC(=O)N1Cc2ccccc2CC2(CCCN2Cc2ccccn2)C1 (stereo not given),4.8%
COc1ccc(OCc2ccc(-c3nc(C#N)c(N4CCCCC4)o3)o2)cc1,9.3%
CC(C)(Oc1nn(CC2CC2)c2ccc(CN3CCCC3)cc12)C(=O)NC1CC1,-32.4%[44.1 µM]
COCCCNS(=O)(=O)c1cc(-c2onc(C)c2C)ccc1OC,-7.5%
Cc1noc(C)c1-c1cc2cc(CO)oc2c(NCc2cccc(F)c2)n1,i
